Measurements published in the antibiotic and cytotoxicity screens of Wong et al. (2023).
Out of some 39,000 compounds screened, about 3,300 (8.5%) were called active. This is one part of a sample in which actives are shown more often than they occur.

Each molecule was assayed on HepG2 (assay: cytotoxicity call (relative viability < 0.9)). Settings: 10 µM.

Row | SMILES | cytotoxicity call
1 | Cc1noc(C)c1NC(=O)Nc1ccc2c(c1)C(=O)N([C@@H](C)CO)C[C@@H](C)[C@@H](CN(C)C(=O)Nc1ccc(C(F)(F)F)cc1)OCCCC[C@@H](C)O2 | inactive
2 | COc1ccc(S(=O)(=O)Nc2ccc3c(c2)C(=O)N([C@@H](C)CO)C[C@H](C)[C@H](CN(C)C(=O)Nc2ccc(C(F)(F)F)cc2)OCCCC[C@@H](C)O3)cc1 | inactive
3 | CC(C)Cn1c(N)cc(=O)n(C)c1=O | inactive
4 | C[C@H](CO)N1C[C@H](C)[C@@H](CN(C)S(=O)(=O)c2ccc(F)cc2)Oc2ccc(NC(=O)CCCN(C)C)cc2CC1=O | inactive
5 | Cl.Clc1ccc2c(c1)CCc1cccnc1C2=C1CCNCC1 | active
6 | COc1ccc(S(=O)(=O)Nc2ccc3c(c2)C(=O)N([C@@H](C)CO)C[C@H](C)[C@@H](CN(C)C(=O)Nc2ccc(C(F)(F)F)cc2)OCCCC[C@H](C)O3)cc1 | active
7 | C[C@@H]1CN([C@@H](C)CO)C(=O)c2cc(NS(=O)(=O)c3ccccc3)ccc2O[C@H]1CN(C)Cc1ccc(Oc2ccccc2)cc1 | inactive
8 | C=CCOC(=O)N(C)C[C@@H]1OCCCC[C@H](C)Oc2ccc(NC(=O)Nc3ccccc3)cc2C(=O)N([C@@H](C)CO)C[C@H]1C | inactive
9 | Cc1cc(O)c(C(=O)/C=C/N(C)C)c(=O)o1 | inactive
10 | C[C@H]1CN([C@@H](C)CO)C(=O)c2cccc(NS(=O)(=O)c3cccs3)c2O[C@@H]1CN(C)C(=O)Nc1cccc2ccccc12 | active
11 | COc1ccc(S(=O)(=O)N(C)C[C@@H]2Oc3cc(-c4ccccc4OC)ccc3S(=O)(=O)N([C@H](C)CO)C[C@H]2C)cc1 | inactive
12 | C[C@@H]1CN([C@@H](C)CO)C(=O)c2cccc(NC(=O)c3nc4ccccc4s3)c2O[C@@H]1CN(C)S(=O)(=O)c1cn(C)cn1 | inactive
13 | C[C@H]1CN([C@@H](C)CO)C(=O)CCCn2cc(nn2)CO[C@@H]1CN(C)Cc1ccc(C(=O)Nc2ccccc2N)cc1 | inactive
14 | COc1ccc(cc1)CN1C[C@]2(CN(C2)C(=O)Cc2ccncc2)c2c([nH]c3cc(ccc23)OC)[C@@H]1CO | inactive
15 | Cc1ccc(C(=O)CCNc2ccc3c(c2)oc2ccccc23)o1 | inactive
16 | C[C@H]1CCCCO[C@H](CN(C)Cc2ccc(C(F)(F)F)cc2)[C@@H](C)CN([C@@H](C)CO)C(=O)c2cc(NC(=O)Nc3ccc(F)cc3)ccc2O1 | active
17 | C[C@H]1CN([C@@H](C)CO)C(=O)c2cccc(NC(=O)c3nc4ccccc4s3)c2O[C@@H]1CN(C)CC1CCCCC1 | inactive
18 | O=C(C[C@H]1C[C@@H]2c3cc(NC(=O)NC4CCCC4)ccc3O[C@@H]2[C@@H](CO)O1)NCCN1CCCCC1 | inactive
19 | Cc1noc(C)c1NC(=O)Nc1ccc2c(c1)C(=O)N([C@@H](C)CO)C[C@H](C)[C@@H](CN(C)Cc1ccc(Cl)c(Cl)c1)O2 | inactive
20 | C[C@H](CO)N1C[C@H](C)[C@@H](CN(C)C(=O)Cc2ccccc2)OCCCC[C@H](C)Oc2ccc(NS(=O)(=O)c3cccs3)cc2C1=O | inactive
21 | C[C@@H]1CN([C@H](C)CO)C(=O)c2cc(NC(=O)Cc3ccccc3)ccc2O[C@@H](C)CCCCO[C@@H]1CN(C)Cc1ccc(C(=O)O)cc1 | inactive
22 | C[C@H]1CCCCO[C@H](CN(C)S(=O)(=O)c2ccc(Cl)cc2)[C@@H](C)CN([C@@H](C)CO)C(=O)c2cc(NC(=O)c3ccncc3)ccc2O1 | inactive
23 | COc1ccc(CN(C)C[C@H]2OCCCC[C@H](C)Oc3ccc(NC(=O)Nc4cccc5ccccc45)cc3C(=O)N([C@H](C)CO)C[C@H]2C)cc1 | inactive

Row | SMILES | cytotoxicity call
24 | Cc1nnc(SCC2=C(C(=O)O)N3C(=O)[C@@H](N)[C@H]3SC2)s1 | inactive
25 | COc1ccc(NC(=O)Nc2cccc3c2O[C@H](CN(C)Cc2ccc(C(F)(F)F)cc2)[C@@H](C)CN([C@@H](C)CO)C3=O)cc1 | inactive
26 | C[C@@H]1CCCCO[C@H](CN(C)C(=O)C2CCCCC2)[C@H](C)CN([C@H](C)CO)C(=O)c2cc(NC(=O)c3ccccc3)ccc2O1 | inactive
27 | CC(C)c1c(C(=O)Nc2ccccc2)c(-c2ccccc2)c(-c2ccc(F)cc2)n1CC[C@@H](O)C[C@@H](O)CC(=O)O | inactive
28 | O=c1[nH]cc(N2CCCCC2)c(=O)[nH]1 | inactive
29 | C=CCOC(=O)[C@@H]1[C@H]2C(=O)O[C@H](c3ccccc3)[C@H](c3ccccc3)N2[C@H](c2ccc(OCCOC(=O)[C@H]3C[C@H]4C(=O)NCC(=O)N4[C@H]3c3cccc(OCCO)c3)cc2)[C@@]12C(=O)Nc1ccccc12 | inactive
30 | C[C@H]1CN([C@@H](C)CO)C(=O)Cc2cc(NS(=O)(=O)c3ccc(Cl)cc3)ccc2O[C@H]1CN(C)Cc1ccc(Cl)c(Cl)c1 | active
31 | C[C@@H]1CCCCO[C@@H](CN(C)C(=O)c2ccncc2)[C@H](C)CN([C@@H](C)CO)C(=O)c2cc(NS(=O)(=O)c3ccc(Cl)cc3)ccc2O1 | inactive
32 | C[C@@H]1CN([C@H](C)CO)C(=O)Cc2cc(NS(=O)(=O)c3cccs3)ccc2O[C@H]1CN(C)Cc1ccc(Oc2ccccc2)cc1 | active
33 | CC/1=C(CCC(=O)O)/C/2=C/c3[nH]c(c(c3CCC(=O)O)C)/C=C/3\N=C(/C=C/4\N=C(\C=C1/N2)C(=C4C)C=C)C(=C3C)C=C | active
34 | Nc1ncccc1F | inactive
35 | C[C@@H]1CN([C@@H](C)CO)C(=O)c2cc(NS(=O)(=O)c3ccc(F)cc3)ccc2O[C@@H](C)CCCCO[C@H]1CN(C)Cc1ccc2c(c1)OCO2 | inactive
36 | C[C@@H]1CN([C@H](C)CO)C(=O)c2cc(NC(=O)Nc3ccc(F)cc3)ccc2O[C@@H](C)CCCCO[C@H]1CN(C)Cc1ccc2c(c1)OCO2 | active
37 | CC(C)(C)Nc1nc(=O)[nH]c(=O)[nH]1 | inactive
38 | COc1ccc(S(=O)(=O)N2C[C@@H](O)COC[C@H]3O[C@@H](CC(=O)N[C@@H]4CCN(Cc5ccccc5)C4)CC[C@@H]32)cc1 | inactive
39 | C/N=C1\S[C@@H](CC(=O)NC(C)C)C(=O)N1C | inactive
40 | C[C@@H]1CN([C@@H](C)CO)S(=O)(=O)c2ccc(Br)cc2O[C@H]1CN(C)C(=O)c1ccccc1F | inactive
41 | Cc1ccc(S(=O)(=O)N(C)C[C@H]2Oc3ccc(N(C)C)cc3CC(=O)N([C@H](C)CO)C[C@H]2C)cc1 | inactive
42 | Cc1noc(C)c1NC(=O)N(C)C[C@@H]1Oc2ccc(NS(=O)(=O)c3ccccc3)cc2CC(=O)N([C@H](C)CO)C[C@@H]1C | inactive
43 | Cc1noc(C)c1S(=O)(=O)N(C)C[C@H]1Oc2ccc(NS(C)(=O)=O)cc2C(=O)N([C@@H](C)CO)C[C@H]1C | inactive
44 | COc1ccccc1S(=O)(=O)N(C)C[C@@H]1Oc2c(NC(=O)Nc3cccc4ccccc34)cccc2C(=O)N([C@@H](C)CO)C[C@H]1C | inactive
45 | CC(=O)OCCNC(=O)c1cccnc1 | inactive
46 | C[C@@H]1CN([C@@H](C)CO)C(=O)c2cc(NC(=O)Nc3ccc(F)cc3)ccc2O[C@@H](C)CCCCO[C@H]1CN(C)CC1CCCCC1 | active

Row | SMILES | cytotoxicity call
47 | CC(=O)N[C@@H]1[C@@H](OCCOc2ccc(Cl)cc2C)O[C@H](CO)[C@H](O)[C@@H]1O | inactive
48 | COCC(=O)Nc1ccc2c(c1)OC[C@H](C)N(Cc1ccccc1OC)C[C@H](C)[C@@H](OC)CN(C)C2=O | inactive
49 | C[C@H](CO)N1C[C@H](C)[C@H](CN(C)S(C)(=O)=O)Oc2ccc(NC(=O)CCCCCC(=O)Nc3ccccc3N)cc2CC1=O | inactive
50 | COc1ccc(S(=O)(=O)Nc2ccc3c(c2)C(=O)N([C@H](C)CO)C[C@H](C)[C@H](CN(C)C(=O)Nc2c(C)noc2C)OCCCC[C@@H](C)O3)cc1 | inactive
51 | C[C@H]1CCCCO[C@@H](CN(C)Cc2ccc(C(F)(F)F)cc2)[C@@H](C)CN([C@@H](C)CO)C(=O)c2cc(NS(C)(=O)=O)ccc2O1 | inactive
52 | COc1ccc2c3c([nH]c2c1)[C@@H](CO)N(C[C@]13CN(C1)S(=O)(=O)c1cn(cn1)C)C(=O)Nc1ccc(cc1)F | inactive
53 | C[C@H](CO)N1C[C@H](C)[C@@H](CN(C)S(=O)(=O)c2ccccc2)OCCCC[C@H](C)Oc2ccc(NC(=O)CCC(F)(F)F)cc2C1=O | inactive
54 | C[C@@H]1CN([C@@H](C)CO)C(=O)c2cccc(NC(=O)c3ccc(-c4nccs4)cc3)c2O[C@@H]1CN(C)S(=O)(=O)c1ccc(Cl)cc1 | inactive
55 | N[C@H](C(=O)O)[C@@H]1CC(Cl)=NO1 | active
56 | COc1ccc(S(=O)(=O)N(C)C[C@@H]2Oc3ccc(NS(=O)(=O)c4cn(C)cn4)cc3CC(=O)N([C@@H](C)CO)C[C@@H]2C)cc1 | inactive
57 | C[C@H]1CN([C@@H](C)CO)C(=O)c2cccc(NC(=O)Nc3cccc4ccccc34)c2O[C@H]1CN(C)Cc1ccc(C(=O)Nc2ccccc2N)cc1 | active
58 | C[C@H]1CN([C@@H](C)CO)C(=O)c2cccc(NC(=O)C3CCCCC3)c2O[C@@H]1CN(C)Cc1ccc(Cl)c(Cl)c1 | active
59 | COCC#Cc1ccc2c(c1)O[C@@H](CN(C)C(=O)C1CCOCC1)[C@@H](C)CN([C@H](C)CO)S2(=O)=O | inactive
60 | CC(C)NC(=O)N(C)C[C@@H]1Oc2cc(C#Cc3ccc(F)cc3)ccc2S(=O)(=O)N([C@@H](C)CO)C[C@@H]1C | inactive
61 | C[C@@H]1CN([C@H](C)CO)C(=O)Cc2cc(NC(=O)C3CC3)ccc2O[C@H]1CN(C)C(=O)Nc1ccc2c(c1)OCO2 | inactive
62 | Cc1ccc(S(=O)(=O)N(C)C[C@H]2Oc3ccc(NC(=O)Nc4ccc(C(F)(F)F)cc4)cc3CC(=O)N([C@H](C)CO)C[C@H]2C)cc1 | active
63 | COc1ccc(NC(=O)Nc2ccc3c(c2)C(=O)N([C@H](C)CO)C[C@H](C)[C@@H](CN(C)Cc2ccc(C(F)(F)F)cc2)O3)cc1 | inactive
64 | CC1(C)NC(=O)N(c2ccc([N+](=O)[O-])c(C(F)(F)F)c2)C1=O | inactive
65 | C[C@@H]1CN([C@H](C)CO)C(=O)c2cc(NC(=O)c3ccncc3)ccc2O[C@@H](C)CCCCO[C@H]1CN(C)C(=O)Nc1cccc2ccccc12 | inactive
66 | COc1ccc2c3c(n(c2c1)C)[C@H](CO)N(C[C@]13CN(C1)C(=O)Nc1cccc(c1)F)C(=O)CN1CCOCC1 | inactive
67 | C[C@@H]1CN([C@@H](C)CO)S(=O)(=O)c2ccc(-c3ccc(C(=O)N(C)C)cc3)cc2O[C@H]1CN(C)C(=O)C1CCC1 | inactive
68 | C[C@@H]1CN([C@@H](C)CO)C(=O)c2cc(NC(=O)CCC(F)(F)F)ccc2O[C@@H](C)CCCCO[C@H]1CN(C)S(=O)(=O)c1ccc(Cl)cc1 | inactive
